Source: PubChem (National Center for Advancing Translational Sciences (NCATS))
TDP1 cell CPT = qHTS for Inhibitors of human tyrosyl-DNA phosphodiesterase 1 (TDP1): qHTS in cells in presence of CPT; chicken DT40 Tdp1-/-;hTDP1 cells + 20 nM CPT, ATP luminescence, 48 h; Potency, µM (series often up to 46.2 µM), without a hit: top-dose activity change, negative = growth inhibition, hits mostly inhibitors; 12% of 420,000 active; AID 686979, 2013; further: nearly all actives have a fitted effect of over 55% in size
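Cell growth measured by CellTiter-Glo luminescence after a minimum 48 h, 37 C compound exposure with 20 nM CPT in Tdp1-knockout DT40 cells stably expressing hTDP1, seeded 400/well; qHTS titration format.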
HT1080 IDH1KD tx = qHTS for induction of synthetic lethality in tumor cells producing 2HG: qHTS for the HT-1080-IDH1KD cell line; HT-1080 IDH1 knockdown viability, ATP luminescence, 48 h; Potency, µM (doses to about 46.1 µM), without a hit: at the top dose activity, negative = toxicity, actives largely listed as cytotoxic; 2% of 360,000 active;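 further: 0% = DMSO wells and -100% = cell-free medium wells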
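Viability of IDH1-knockdown HT-1080 fibrosarcoma cells was assessed by CellTiter-Glo after 48 h at 37 °C with titrated compound; concentration-effect curves were classified by fit quality and response size.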
TDP1 cell noCPT = qHTS for Inhibitors of human tyrosyl-DNA phosphodiesterase 1 (TDP1): qHTS in cells in absence of CPT; 15% of 420,000 active; DT40 Tdp1-/- hTDP1 cells, no CPT, ATP luminescence, 48 h; AID 686978, 2013; Potency, µM (titrated, usually from 46.2 µM), inactives show at the highest dose activity change, negative = growth inhibition, hits mostly inhibitors; further: nearly all actives have a fitted effect of over 55% in size
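Luminescent ATP content (CellTiter-Glo) served as the growth readout. Knockout chicken DT40 cells expressing human TDP1 were exposed to compounds without camptothecin for a minimum 48 hr at 37 °C.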
KB-3-1 tox = qHTS assay for MDR1-selective chemotherapeutics: Primary screen using the parental adenocarcinoma cell KB-3-1 | KB-3-1 viability, CellTiter-Glo ATP luminescence, 72 h | Potency, µM (top dose mostly 46.1 µM), hits mostly cytotoxic | 1.4% of 400,000 active | AID 1347075, 2019; further: nearly all actives have a fitted effect of over 60% in size
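Using CellTiter-Glo luminescence, growth of non-resistant KB-3-1 adenocarcinoma cells is assessed 72 h after pin-tool compound addition at 37 °C. Normalized responses across the concentration series yield fitted curves.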
KB-V1 MDR tox = qHTS assay for MDR1-selective chemotherapeutics: Primary screen using the drug-selected MDR subline cells KB-V1; 3.4% of 400,000 active; KB-V1 MDR cells viability, CellTiter-Glo, 72 h; Potency, µM (series often up to 46.1 µM), hits mostly cytotoxic; further: nearly all actives have a fitted effect of over 60% in size
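KB-V1, DMEM (no phenol red) + 10% FBS; cpd pin-transferred, titration series; 72 h, 37 degrees C; CellTiter-Glo, luminescence. Data normalized, curve-fit.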
HT1080-NT tox = qHTS for induction of synthetic lethality in tumor cells producing 2HG: qHTS for the HT-1080-NT fibrosarcoma cell line; AID 686970, 2013; 1.6% of 360,000 active; HT-1080-NT fibrosarcoma viability, CellTiter-Glo ATP luminescence, 48 h; Potency, µM (top dose mostly 46.1 µM), for the others: at the top dose activity, negative = less viability, usual class: cytotoxic;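 further: NT is the 2HG producing partner of a matched IDH1 knockdown line; 0% = DMSO-treated cells and -100% = media-only wells without cells; nearly all actives have a fitted effect of over 55% in size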
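Compounds were tested in concentration-response format on HT-1080-NT cells for 48 hours at 37 degrees C. Cell viability came from CellTiter-Glo luminescence; curves were classified by r2, response magnitude and activity.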
* hit, by the source's call; i = inactive; ? = inconclusive; / = no result given; [ ] = dose if it differs, or a comment. The list is not random: actives were taken first. Their share in the collection is about 19%. The call rests on the fitted dose curve; in most records, active means well fitted curve in the direction sought with a large enough effect; inconclusive means small, poorly fitted or top-dose-only effect, or another doubt; inactive means no such curve, though single readings can be large; an effect the other way counts as inactive or inconclusive. Unless noted, on the % scale 0 is the no-effect control and ±100 the full control effect; potency means the concentration at half of the fitted maximal effect.

SMILES | TDP1 cell CPT | HT1080 IDH1KD tx | TDP1 cell noCPT | KB-3-1 tox | KB-V1 MDR tox | HT1080-NT tox
Cc1cc(S(=O)(=O)Nc2ccc(N(C)C)cc2)c(C)s1 | ? | -26% | ? | i | 16µM* | -11%
CCCC(=O)N1CCN(c2ccc(NC(=O)c3ccc([N+](=O)[O-])o3)cc2Cl)CC1 | 0.92µM* | ? | 5.8µM* | ? | ? | 16µM*
CCc1ccc(N(CC(=O)N2CCCCCC2)S(C)(=O)=O)cc1 | 17% | 13% | -14% | i | i | 22%
CC(C)(C)OC(=O)N[C@@H](CC(=O)OCc1ccccc1)C(=O)O | ? | 20% | ? | i | i | 7%
CCOC(=O)c1cc2sccc2n1CC(=O)N1CCCc2ccccc21 | ? | 0% | ? | i | ? | 0%
O=[N+]([O-])c1cccc(NC(=S)N2CCCC2)c1 | -17% | 5% | 20% | i | ? | 14%
O=C(O)c1ccccc1C(=O)OCC1CCC(=NO)CC1 (centres undefined) | 5% | 1% | -16% | i | i | -1%
CCn1c2ccccc2c2cc(/C=N/NC(=O)c3cccc(C)c3)ccc21 | 29µM* | ? | 18µM* | ? | 5.8µM* | -4%
CN(C)S(=O)(=O)c1ccc2c(c1)C(=NNC(N)=O)c1cc(S(=O)(=O)N(C)C)ccc1-2 | 16µM* | -3% | ? | i | ? | -18%
COCCNC(=O)CCCn1c(SCc2ccccc2Cl)nc2c(sc3ccccc32)c1=O | ? | / | 9.2µM* | i | i | /
CC1CCCCC1NC(=O)C1CCN(S(=O)(=O)c2cccc3nonc23)CC1 (centres undefined) | 10% | 4% | ? | i | i | 4%
O=C(/C=C/c1ccccc1)N1CCN(c2c(Cl)cccc2[N+](=O)[O-])CC1 | 23µM* | -9% | 16µM* | i | i | -6%
Cc1ccc(C(=O)N2C3C=CC(C3)C2(C(F)(F)F)C(F)(F)F)cc1 (centres undefined) | -26% | 6% | -23% | i | i | 14%
C/C(=N/NC(=O)C1CCN(S(=O)(=O)c2ccc(C)cc2)CC1)c1cccc([N+](=O)[O-])c1 | -3% | -3% | -30% | i | 23µM* | 10%
CCC(CC)=N/N=C/c1c(O)n(CC)c2cc(C3=NNC(=O)CC3)ccc12 | ? | -7% | 9.2µM* | i | i | -14%
CC(C)C(NC(=O)c1c(F)cccc1F)C(=O)N1CCN(S(=O)(=O)/C=C/c2ccccc2)CC1 (centres undefined) | -12% | 10% | -11% | ? | i | 0%
CCCNc1ccc(S(=O)(=O)N(C(C)C)C(C)C)cn1 | -5% | 0% | ? | i | i | 9%
CCCN(c1ccc(C(C)C)cc1)S(=O)(=O)c1ccc2c(c1)oc(=O)n2CC(=O)OCC | ? | / | ? | i | i | /
Cc1ccc(OC(C)C(=O)N(Cc2cccs2)C2CCS(=O)(=O)C2)cc1C (centres undefined) | -19% | -2% | -24% | i | i | -1%
CC(=O)c1sc2c(c1OC(=O)c1ccc(Cl)cc1)c(=O)n(-c1ccccc1)c(=S)n2-c1ccccc1 | ? | ? | ? | ? | 15µM* | -19%
CCOC(=O)N1CCN(C(=O)COc2ccc(S(=O)(=O)NC(C)C)cc2)CC1 | 9% | -4% | -9% | i | i | 15%
COc1ccc(S(=O)(=O)N2CCOCC2)cc1NC(=O)Cc1c(Cl)cccc1Cl | ? | 2% | ? | i | i | 1%
C/C(CCc1oc2c(Br)cc(Br)cc2c1-c1ccc(C)o1)=N\O | 16µM* | -29% | 18µM* | i | i | -18%
CN(C(=O)c1ccc2c(c1)N(Cc1ccccc1F)C(=O)c1ccccc1S2(=O)=O)C1CCCCC1 | ? | / | 23µM* | i | ? | /
Cc1ccc(C(=O)Nc2cccc(-c3nc(CNC(=O)c4ccc5ccccc5n4)c(C)o3)c2)s1 | ? | / | 16µM* | / | / | /
SMILES | TDP1 cell CPT | HT1080 IDH1KD tx | TDP1 cell noCPT | KB-3-1 tox | KB-V1 MDR tox | HT1080-NT tox
COc1cccc(CNC(=O)c2ccc(OCC(=O)N3CCOCC3)c(OC)c2)c1 | 14% | 11% | 8% | i | i | 17%
COc1ccccc1CNc1nc(Oc2cccc(F)c2)c2sccc2n1 | ? | ? | ? | i | i | ?
O=C(Cn1[nH]c(=O)c2ccccc2c1=O)N1CCN(S(=O)(=O)c2ccc(Cl)cc2)CC1 | -15% | -2% | 0% | i | ? | -1%
CSc1ccc(CC2C(=O)Nc3ccccc32)cc1 (centres undefined) | ? | / | 21µM* | / | / | /
COc1cc(/C=C/c2nc(C#N)c(N3CCCCCC3)o2)cc(OC)c1OC | 15µM* | / | 16µM* | / | / | /
COc1cc(OC)c2c(-c3cccc(-c4cccc(C)c4)c3)cc(=O)oc2c1 | 4.1µM* | 5.8µM* | 3.7µM* | i | i | ?
CCCCNC(=O)c1cc2c(=O)n(CC)c3ccccc3c2s1 | ? | ? | 23µM* | i | i | 24%
O=C(CC1C(=O)NC2CCCCC2N1C(=O)c1ccc([N+](=O)[O-])cc1)Nc1ccccc1 (centres undefined) | ? | 7% | 16µM* | i | i | 6%
CCN(CC)c1ncnc2c1ncn2[C@H]1CN(Cc2ccc(Cl)cc2)C[C@@H](CO)O1 | 29µM* | -19% | 16µM* | i | ? | -19%
O=C(N/N=C/c1cccc(O)c1)c1ccc2c(c1)OCCO2 | 1% | 0% | 4% | i | i | -5%
Cc1ccc(NS(=O)(=O)c2cc(C(=O)Nc3cccc([N+](=O)[O-])c3)ccc2C)cc1 | ? | ? | ? | i | 15µM* | -9%
CN(CC(=O)Nc1ccc(Cl)c(C(F)(F)F)c1)C(=O)CCN1C(=O)C2CCCCC2C1=O (centres undefined) | 23µM* | 9% | 23µM* | i | i | 7%
